Screening data (PubChem)
PrP UTR inh: inhibition of PrP 5' UTR reporter expression | cell-based PrP 5' UTR mRNA reporter, plate reader | inhibition, % (concentration not given with the values) | actives 0.35% (n = 340,000) | AID 488862; in the data active means inhibition above about 52%
Mtb BioA inh: inhibitors of Mycobacterium tuberculosis BioA enzyme; actives 0.096% (n = 360,000); inhibition, % at 9.99 µM; purified M. tuberculosis BioA enzyme, plate reader; in the data active means inhibition above about 40%
PfHsp40 rescue: rescue of PfHsp40-mediated yeast toxicity | S. cerevisiae expressing PfHsp40, growth rescue, ATP luminescence | AID 504582 | actives 0.68% (n = 340,000) | growth rescue, % at 12.5 µM; in the data active means growth rescue above about 28%, passing the limit was not always enough;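 further: yeast W303a lacking pdr1 and pdr3 grown in galactose medium; growth measured after three days at 30 °C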
Yp Topo-I inh: Y. pestis Topo-I inhibition via cleavage products; Y. pestis Topo-I cleavage product accumulation, plate reader; activity, % at 10 µM; actives 0.064% (n = 360,000); AID 504884; in the data active means activity above about 50%, passing the limit was not always enough
FadD28 binding: M. tuberculosis FadD28 bisubstrate binding inhibition | FadD28 bisubstrate probe binding, fluorescence polarization | inhibition, % at 12.5 µM | actives 0.22% (n = 360,000); in the data active means inhibition above about 8.5%, passing the limit was not always enough
Each line names hits and unclear results; the compound was inactive in the other large screens. Shown are actives, neighbours in structure and some others; about 1.1% of the full set was active somewhere.

CCCCCCCCCCCCCCCC(=O)OC(CC(=O)O)C[N+](C)(C)C (configuration not stated)	PfHsp40 rescue 125, FadD28 binding 17
CC(C)NC(=O)c1sc(=S)n2c1[nH]c(=O)c1ccc(C(=O)NCCc3ccc(Cl)cc3)cc12	FadD28 binding inconclusive
COc1ccc(C)cc1NC(=O)CSc1nnc(COc2ccc(Cl)cc2)n1Cc1ccco1	PfHsp40 rescue 48.1 (no result: Mtb BioA inh)
Clc1ccc(-c2ccn[nH]2)cc1	none (no result: Mtb BioA inh)
C[C@@H]1CN([C@H](C)CO)C(=O)c2cc(NC(=O)Nc3ccc(C(F)(F)F)cc3)ccc2O[C@@H]1CN(C)S(=O)(=O)c1cccs1	none (no result: PrP UTR inh, PfHsp40 rescue, Yp Topo-I inh, FadD28 binding)
CC(C)NC(=S)NC(=O)c1ccc(-c2ccccc2)cc1	PfHsp40 rescue 59 (no result: Mtb BioA inh)
CCC(C)c1ccc(C(C)NC(=S)NC2CCCCC2)cc1 (configuration not stated)	none
Cc1ccc(NC(=S)Nc2cccc3cnccc23)cc1C	PfHsp40 rescue 377.1
C[C@H](CO)N1C[C@H](C)[C@H](CN(C)S(=O)(=O)c2ccc(F)cc2)Oc2ccc(N(C)C)cc2CC1=O	none (no result: PrP UTR inh, PfHsp40 rescue, Yp Topo-I inh, FadD28 binding)
Cc1cccc(OP(=O)(NCc2ccccc2)Oc2cccc(C)c2)c1	PfHsp40 rescue 118
Cc1cccnc1Nc1nc(-c2ccccc2)cs1	none
C[C@@H]1CN([C@H](C)CO)C(=O)Cc2cc(N(C)C)ccc2O[C@@H]1CN(C)C(=O)Nc1ccc(C(F)(F)F)cc1	none (no result: PrP UTR inh, PfHsp40 rescue, Yp Topo-I inh, FadD28 binding)
COc1ccccc1-c1nc(-c2ccccn2)no1	none
C[C@@H]1CN([C@@H](C)CO)S(=O)(=O)c2ccc(C3=CCCCC3)cc2O[C@H]1CN(C)C(=O)c1ccncc1	none (no result: PrP UTR inh, PfHsp40 rescue, Yp Topo-I inh, FadD28 binding)
COC(=O)c1ccc(N2C(=O)CC(N(C)CCc3ccc(OC)c(OC)c3)C2=O)cc1 (configuration not stated)	PfHsp40 rescue 451
CC(=O)Nc1ccc(S(=O)(=O)Nc2nc3ccccc3nc2Nc2ccc(O)c(C(=O)O)c2)cc1	FadD28 binding 13
O=[N+]([O-])c1cc2oc3c(c2c(C=NCc2ccccc2)c1O)CCCC3	PfHsp40 rescue 230 (no result: Mtb BioA inh)
C[C@@H]1CCCCO[C@@H](CN(C)C(=O)Nc2ccc(C(F)(F)F)cc2)[C@H](C)CN([C@H](C)CO)C(=O)c2cc(NS(=O)(=O)c3cn(C)cn3)ccc2O1	none (no result: PrP UTR inh, PfHsp40 rescue, Yp Topo-I inh, FadD28 binding)
O=C(Nc1ccn(CCCN(CCCn2ccc(NC(=O)OCc3ccccc3)nc2=O)CCc2cc3ccccc3[nH]2)c(=O)n1)OCc1ccccc1	Yp Topo-I inh 77
O=C(C[C@@H]1C[C@@H]2c3cc(NC(=O)c4cccnc4)ccc3O[C@@H]2[C@H](CO)O1)NCc1ccccc1F	none (no result: PrP UTR inh, PfHsp40 rescue, Yp Topo-I inh, FadD28 binding)
COc1ccc(OCCc2nnc(N)s2)cc1	none
CCCN(C)C[C@H]1OCCCC[C@@H](C)Oc2ccc(N(C)C)cc2C(=O)N([C@@H](C)CO)C[C@H]1C	none (no result: PrP UTR inh, PfHsp40 rescue, Yp Topo-I inh, FadD28 binding)
O=C(NCCCN1CCOCC1)c1cccc(NC(=O)c2ccccc2)c1	PfHsp40 rescue 122.2
CCCOc1ccc(C(=O)C(c2ccccc2)N2CCOCC2)cc1 (configuration not stated)	none
CCCNC(=O)C[C@H]1CC[C@H]2[C@@H](COC[C@@H](O)CN2C(=O)c2cc(Cl)cc(Cl)c2)O1	none (no result: PrP UTR inh, PfHsp40 rescue, Yp Topo-I inh, FadD28 binding)
C[C@H](CO)N1C[C@H](C)[C@H](CN(C)C(=O)c2ccccn2)Oc2ncc(-c3ccc(F)cc3)cc2C1=O	none (no result: PrP UTR inh, PfHsp40 rescue, Yp Topo-I inh, FadD28 binding)
CCCCN1CC(COCc2ccccc2)Oc2cccc(F)c2S1(=O)=O (configuration not stated)	Yp Topo-I inh 59
CSc1nc2ccccc2n1C(=O)NC1CCCCC1	none
O=[N+]([O-])c1cc(Cl)cc(/C=N/NC(=S)Nc2ccc(S(=O)(=O)N3CCOCC3)cc2)c1O	PfHsp40 rescue 449, FadD28 binding 18
O=C(Nc1ccc(OCC(=O)N2CCOCC2)cc1)Nc1cccc(Cl)c1	none (no result: Mtb BioA inh)
CCOC(=O)C1C(=O)CC(C)(O)C(C(=O)OCC)C1c1cccc(OC(F)(F)C(F)F)c1 (configuration not stated)	none
C[C@@H](NC(=O)C[C@H]1C[C@H]2c3cc(NC(=O)NC4CCCC4)ccc3O[C@H]2[C@@H](CO)O1)c1ccccc1	none (no result: PrP UTR inh, PfHsp40 rescue, Yp Topo-I inh, FadD28 binding)
COc1ccc(C(=O)NCc2ccc(C)cc2)cc1S(=O)(=O)N1CCCc2ccccc21	FadD28 binding 9.9
Cc1cc(C(=O)NN)c(C)o1	none (no result: Mtb BioA inh)
O=C(NCc1ccncc1)c1ccc(Cl)c(S(=O)(=O)N2CCCCC2)c1	none (no result: Mtb BioA inh)
COc1cccc(NC(=O)Nc2nc(SC(C)(C)C)ns2)c1	FadD28 binding 21.4
CC(=NNC(=S)N1CCN(C2CCCCCC2)CC1)c1ccccn1	PfHsp40 rescue 81 (no result: Mtb BioA inh)
CNc1ccc2nc3ccccc3[n+](C)c2c1	FadD28 binding 57
COc1ccc(S(=O)(=O)N(C(=O)c2ccncc2)c2ccc(OC(=O)c3ccncc3)cc2)cc1	PfHsp40 rescue 515
CC[C@@H](C(=O)[C@@H](C)[C@@H](O)[C@H](C)[C@@H]1O[C@@H]([C@@H](CC)C(=O)O)CC[C@@H]1C)[C@H]1O[C@]2(C=C[C@@H](O)[C@]3(CC[C@@](C)([C@H]4CC[C@](O)(CC)[C@H](C)O4)O3)O2)[C@H](C)C[C@@H]1C	PfHsp40 rescue 220
COc1ccc(CN2CCN(C(=O)C3CC(=O)N(C4CCCCCC4)C3)CC2)c(OC)c1OC (configuration not stated)	Yp Topo-I inh 74
CN1\C(=C/C=C/C=C/C=[N+](C)C)C(C)(C)c2ccccc21	Yp Topo-I inh active (no result: Mtb BioA inh)
O=C(/C=C/c1ccc(F)cc1)NCCCN1CCN(CCCNC(=O)/C=C/c2ccc(F)cc2)CC1	PfHsp40 rescue 37 (no result: Mtb BioA inh)
COc1cc2c(cc1/C=C/[N+](=O)[O-])OCO2	PfHsp40 rescue 242
CCCNC(=O)c1ccc2c(=O)c(O)c(-c3ccc(OC)cc3)[nH]c2c1	PfHsp40 rescue 185
C=C1C(=O)C23CCC4C(C)(C(=O)OC)CCCC4(C)C2CCC1(O)C3 (configuration not stated)	PfHsp40 rescue 242 (no result: Mtb BioA inh)
CC(=NNC(=S)N1CCN(c2ccccn2)CC1)c1nccs1	PfHsp40 rescue 108 (no result: Mtb BioA inh)
O=C(NCC1CCCO1)c1ccc2c(=O)n(CC3CCCO3)c(=S)[nH]c2c1 (configuration not stated)	none
COc1cccc(CNC(=O)C2CCCN(S(=O)(=O)c3cccc4nonc34)C2)c1 (configuration not stated)	PfHsp40 rescue 38
Cc1ccc(-c2[nH]c3cc(C(N)=O)ccc3c(=O)c2O)cc1	PfHsp40 rescue 44
Cc1ccc(NC(=O)CSc2nsc(SCC(=O)Nc3ccc(C)cc3C)c2C#N)c(C)c1	PfHsp40 rescue 54.8 (no result: Mtb BioA inh)
COc1cccc(NC(=O)Nc2nc(SC)ns2)c1	none
C[C@H]1CN([C@@H](C)CO)C(=O)c2cccc(NC(=O)C3CCOCC3)c2O[C@@H]1CN(C)Cc1ccccc1	none (no result: PrP UTR inh, PfHsp40 rescue, Yp Topo-I inh, FadD28 binding)
Cc1ccc(-c2cnc3c(c2)C(=O)N([C@H](C)CO)C[C@@H](C)[C@H](CN(C)C(=O)Cc2ccncc2)O3)cc1	none (no result: PrP UTR inh, PfHsp40 rescue, Yp Topo-I inh, FadD28 binding)
